This passage reports Potency and outcome results from PubChem BioAssay (Tox21).

The nature of test [1]: qHTS assay to identify small molecule antagonists of the androgen receptor (AR) signaling pathway using the MDA cell line in the presence of 0.5 nM R1881 - cell viability counter screen (AID 1259242). Also: nearly all actives have a fitted effect of over 45% in size. The procedure, abridged:
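Live-cell protease fluorescence, CellTiter-Fluor, 30 min at 37C. Cells: MDA-kb2, 3,000/well, preincubated 5 hr. Compounds plus 0.5 nM R1881 final, 16 hr, 37C, 0% CO2.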

The target in test [2] is Androgen receptor (Homo sapiens) (UniProt P10275). Briefly: qHTS assay to identify small molecule antagonists of the androgen receptor (AR) signaling pathway using the MDA cell line in the presence of 0.5 nM R1881 (AID 1259243). Also: nearly all actives have a fitted effect of over 50% in size. The procedure, abridged: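 MDA-kb2, MMTV-luc (AR/GR elements); 3,000 cells/well; cpd + 0.5 nM R1881 final; 16 hr 37C, 0% CO2; ONE-Glo 30 min RT; luminescence.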
Androgen receptor (Homo sapiens), sequence (P10275 whole entry, looked up): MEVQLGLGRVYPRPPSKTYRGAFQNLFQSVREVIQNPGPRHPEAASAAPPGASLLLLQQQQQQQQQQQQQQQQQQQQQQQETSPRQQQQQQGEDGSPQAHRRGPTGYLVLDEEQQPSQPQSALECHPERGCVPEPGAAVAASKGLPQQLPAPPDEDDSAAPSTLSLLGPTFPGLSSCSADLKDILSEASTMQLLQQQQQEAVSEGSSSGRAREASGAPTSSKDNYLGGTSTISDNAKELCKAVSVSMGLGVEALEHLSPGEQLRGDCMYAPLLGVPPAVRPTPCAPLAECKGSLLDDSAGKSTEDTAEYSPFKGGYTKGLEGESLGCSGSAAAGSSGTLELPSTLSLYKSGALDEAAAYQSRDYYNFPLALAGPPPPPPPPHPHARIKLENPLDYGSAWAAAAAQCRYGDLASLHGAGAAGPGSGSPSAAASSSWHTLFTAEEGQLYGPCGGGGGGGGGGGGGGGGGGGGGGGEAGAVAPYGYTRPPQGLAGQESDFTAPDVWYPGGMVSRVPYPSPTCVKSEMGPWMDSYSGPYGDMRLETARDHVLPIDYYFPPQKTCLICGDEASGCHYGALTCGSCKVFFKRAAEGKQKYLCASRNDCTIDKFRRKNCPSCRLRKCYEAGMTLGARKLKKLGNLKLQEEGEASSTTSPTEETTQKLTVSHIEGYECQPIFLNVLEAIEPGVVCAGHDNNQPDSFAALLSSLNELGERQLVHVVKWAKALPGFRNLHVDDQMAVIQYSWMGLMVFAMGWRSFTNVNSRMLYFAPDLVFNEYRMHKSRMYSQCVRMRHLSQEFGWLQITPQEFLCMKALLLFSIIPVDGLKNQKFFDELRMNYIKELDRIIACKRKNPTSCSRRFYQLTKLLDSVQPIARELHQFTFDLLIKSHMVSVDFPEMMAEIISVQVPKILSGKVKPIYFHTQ

Test [3] addresses Estrogen receptor (Homo sapiens) (UniProt P03372). Briefly: qHTS assay to identify small molecule antagonists of the estrogen receptor alpha (ER-alpha) signaling pathway using the BG1 cell line in the presence of 0.1 nM 17-beta-estradiol (AID 1259244). Also: nearly all actives have a fitted effect of over 50% in size. Also: potency is read from the fitted curve at half-maximal effect. The procedure, abridged: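 Luminescence after ONE-Glo (30 min, room temperature) measured ERE-luciferase activity in VM7Luc4E2 cells treated 22 h with compound and 0.1 nM final 17beta-estradiol as stimulator.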

Test [4] in a line: qHTS assay to identify small molecule HDAC inhibitors (AID 1259364).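 Also: wild-type HCT-116 cells with endogenous class I/II HDAC activity; top concentration of the series differs between compounds; nearly all actives have a fitted effect of over 45% in size.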 The procedure, abridged:
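HCT-116 (wild type), 1,500 cells/well, overnight; compound 2 hr 37C 5% CO2; HDAC-Glo I/II reagent 30 min RT; luminescence readout.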
In general terms: Quantitative high-throughput screening tests each substance at several concentrations.

Test [5] in a line: qHTS assay to identify small molecule HDAC inhibitors - cell viability counter screen (AID 1259365). Also: series mostly up to about 92 µM; nearly all actives have a fitted effect of over 50% in size. The procedure, abridged:
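HCT-116 wild-type, overnight attachment; 2hr drug exposure, 37C; CellTiter-Glo luminescent ATP readout after 30min RT.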

Test [6] in a line: qHTS assay to identify small molecule agonists of the sonic hedgehog signaling (Shh) pathway - cell viability counter screen (AID 1259366). Also: nearly all actives have a fitted effect of over 50% in size. The procedure, abridged: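 Compounds in DMSO were pin-transferred onto 3T3 Gli1-Luc cells that had settled 4hr; plates then stood 24hr at 37C and 5% CO2. One hour before the end, CellTiter-Fluor was added and fluorescence recorded.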
Test [7] is described as follows: qHTS assay to identify small molecule antagonists of the sonic hedgehog signaling (Shh) pathway - cell viability counter screen (AID 1259367). Also: nearly all actives have a fitted effect of over 55% in size. The procedure, abridged: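 Viability was read by CellTiter-Fluor fluorescence in the same wells, reagent added 23 hr into compound treatment and incubated 1 hr at 37C. The 3T3 Gli1-Luc reporter cells (2,000/well) received conditioned medium after compound and ran 24 hr.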

Test [8] in a line: qHTS assay to identify small molecule agonists of the sonic hedgehog signaling (Shh) pathway (AID 1259368; calls by dose curve;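 also: NIH/3T3-derived 3T3Gli1-Luc cells carrying a stable Gli1-driven firefly luciferase reporter; series mostly up to about 92 µM; nearly all actives have a fitted effect of over 15% in size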). The procedure, abridged: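 Read-out: firefly luciferase luminescence from a Gli1 response element reporter stably integrated in NIH/3T3-derived 3T3Gli1-Luc cells, measured 30 min at room temperature after reagent addition. Compound exposure lasted 24 hr at 37 C, 5% CO2.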

Test [9] in a line: qHTS assay to identify small molecule antagonists of the sonic hedgehog signaling (Shh) pathway (AID 1259369; calls by dose curve; also: nearly all actives have a fitted effect of over 45% in size; also: potency is read from the fitted curve at half-maximal effect). The procedure, abridged:
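Luminescence readout: firefly Luc under Gli1 response element in 3T3Gli1-Luc cells (NIH/3T3 clone). Antagonist mode, stimulation by conditioned medium; compound exposure 24hr at 37 C, 5% CO2.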

In test [10] the target is Estrogen receptor beta (Homo sapiens) (UniProt Q92731). Briefly: qHTS assay to identify small molecule agonists of the estrogen receptor beta (ER-beta) signaling pathway (AID 1259377; active = well fitted activation curve with a large enough effect in the signal ratio in the repeat runs, not every such curve was filed as active; the % refers to the signal ratio). The procedure, abridged: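 qHTS in ER-beta-UAS-bla HEK293T cells: 6 hr settling, then 16 hr compound at 37C, then LiveBLAzer substrate 2 h at RT before fluorescence reading.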
Estrogen receptor beta (Homo sapiens), sequence (Q92731 whole entry, looked up): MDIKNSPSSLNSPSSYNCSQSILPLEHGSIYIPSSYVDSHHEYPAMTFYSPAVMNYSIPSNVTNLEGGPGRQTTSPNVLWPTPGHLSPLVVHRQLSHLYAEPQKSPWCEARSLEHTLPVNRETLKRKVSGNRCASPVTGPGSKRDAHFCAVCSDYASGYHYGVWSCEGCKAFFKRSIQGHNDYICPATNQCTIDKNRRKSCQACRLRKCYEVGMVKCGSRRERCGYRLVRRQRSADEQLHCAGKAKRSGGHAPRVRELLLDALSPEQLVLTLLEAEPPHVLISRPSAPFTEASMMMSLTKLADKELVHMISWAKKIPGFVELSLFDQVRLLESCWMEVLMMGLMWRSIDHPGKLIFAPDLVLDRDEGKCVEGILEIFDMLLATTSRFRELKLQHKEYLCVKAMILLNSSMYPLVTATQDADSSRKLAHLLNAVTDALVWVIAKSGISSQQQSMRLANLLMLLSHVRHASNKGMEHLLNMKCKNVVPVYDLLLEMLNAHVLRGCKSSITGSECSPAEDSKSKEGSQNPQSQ
Test [11] has the same target. Description: qHTS assay to identify small molecule antagonists of the estrogen receptor beta (ER-beta) signaling pathway (AID 1259378; active = well fitted inhibition curve with a large enough effect in the signal ratio in the repeat runs, not every such curve was filed as active; the % refers to the signal ratio; also: potency is read from the fitted curve at half-maximal effect). The procedure, abridged:
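Antagonist mode: compounds added to beta-lactamase reporter HEK293T ER-beta-UAS cells stimulated with E2 (1nM final), 16 hr at 37C. LiveBLAzer B/G FRET substrate, 2 hours room temperature, fluorescence read-out.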

The nature of test [12]: qHTS assay to identify small molecule agonists of the androgen receptor (AR) signaling pathway in the presence of an antagonist - cell viability counter screen (AID 1259379).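 Also: MDA-kb2 human breast cancer cells carrying an MMTV luciferase reporter; series mostly up to about 92 µM; nearly all actives have a fitted effect of over 25% in size.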 The procedure, abridged: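 Viability counter screen: CellTiter-Fluor fluorescence, measured in the same wells as the luciferase read-out. MDA-kb2 cells, 3,000/well, with nilutamide at 3.0uM final and compounds at 15 concentrations, 16 hr at 37C, 0% CO2.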

The nature of test [13]: qHTS assay to identify small molecule agonists of the estrogen receptor beta (ER-beta) signaling pathway - cell viability counter screen (AID 1259380). Also: nearly all actives have a fitted effect of over 30% in size. Also: potency is read from the fitted curve at half-maximal effect. The procedure, abridged:
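Luminescence read-out (CellTiter-Glo, 30 min, room temp) taken in the same wells as the beta-lactamase reporter assay; ER-beta-UAS-bla HEK293T cells exposed to DMSO-dissolved compounds for 16 hr at 37C in 2% charcoal-stripped FBS medium.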

In test [14] the target is Estrogen receptor (Homo sapiens) (UniProt P03372). Description: qHTS assay to identify small molecule agonists of the estrogen receptor alpha (ER-alpha) signaling pathway in the presence of an antagonist (AID 1259383; calls by dose curve; also: top concentration of the series differs between compounds; nearly all actives have a fitted effect of over 15% in size). The procedure, abridged:
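Luciferase luminescence (ONE-Glo, 30min at room temperature) measured in VM7Luc4E2 cells after 22hr compound exposure at 15 concentrations, with 10.0nM ICI-182,780 final present; cells express endogenous ER-alpha and carry four EREs upstream of luciferase.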

A short description of test [15]: qHTS assay to identify small molecule agonists or antagonists of the thyroid stimulating hormone receptor (TSHR) signaling pathway - wild type cell line counter screen (AID 1259384; calls by dose curve). The procedure, abridged:
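Counter screen in untransfected Hek293: compounds (15-point titration, triplicate) plus phosphodiesterase inhibitor Ro20-1724 added after 18 h plating; 30 min RT. Intracellular cAMP via competitive d2/cryptate immunoassay, 1 h incubation.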

For test [16], the target named is Thyrotropin receptor (Homo sapiens) (UniProt P16473). Description: qHTS assay to identify small molecule antagonists of the thyroid stimulating hormone receptor (TSHR) signaling pathway (AID 1259385; calls by dose curve; also: nearly all actives have a fitted effect of over 20% in size). The procedure, abridged:
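Antagonist mode: compound-treated TSHR-expressing HEK293 cells were stimulated with 1.5 ng/mL TSH (final) in presence of Ro20-1724 for 30 min at RT. HTRF cAMP detection after 1 h; each compound tested at 15 concentrations, triplicate.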

A short description of test [17]: qHTS assay to identify small molecule agonists of the estrogen receptor alpha (ER-alpha) signaling pathway in the presence of an antagonist - cell viability counter screen (AID 1259386). Also: series mostly up to about 92 µM; nearly all actives have a fitted effect of over 30% in size. The procedure, abridged: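 Read-out: CellTiter-Fluor fluorescence after 1hr reagent incubation, measured in the same wells as the luciferase readout. VM7Luc4E2 cells were exposed to 15 compound concentrations with 10.0nM ICI-182,780 for 22hr at 37C.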

Test [18] has as its target Androgen receptor (Homo sapiens) (UniProt P10275). Briefly: qHTS assay to identify small molecule agonists of the androgen receptor (AR) signaling pathway in the presence of an antagonist (AID 1259381; calls by dose curve; also: nearly all actives have a fitted effect of over 15% in size). The procedure, abridged: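 Luciferase read-out (ONE-Glo, 30min room temperature) in MDA-kb2 MMTV-reporter cells; agonist mode run in presence of AR antagonist nilutamide, 3.0uM final. Compounds tested as 15-point series, 16hr exposure at 37C, 0% CO2.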

Test [19] can be described thus: qHTS assay to identify small molecule antagonists of the estrogen receptor beta (ER-beta) signaling pathway - cell viability counter screen (AID 1259382).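 Also: HEK293T cells carrying ER-beta-UAS-bla reporter stimulated with estradiol; series mostly up to about 92 µM; nearly all actives have a fitted effect of over 55% in size.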 The procedure, abridged: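 Luminescent ATP read-out (CellTiter-Glo, 30 min, RT) taken in the same wells as the bla reporter assay. HEK293T ER-beta-UAS-bla cells in 2% charcoal-stripped FBS were exposed to compounds with 1nM E2 for 16 hr at 37C.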

Test [20] can be described thus: qHTS assay to identify small molecule phospholipidosis (PLD) inducers (AID 1259344; active = well fitted curve in the direction sought with a large enough effect; an effect the other way counts as inactive or inconclusive). The procedure, abridged:
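Phospholipid accumulation was scored by imaging: fixed, Hoechst-counterstained HepG2 cells stained with LipidTOX Red after 24 h compound exposure at 37 C. Read-outs were pit count and pit intensity per well or per cell, with amiodarone and DMSO controls.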

Values without a mark were called inactive. Inconclusive results are not listed. Activity calls are given as the source filed them. Unless noted, calls follow the shape of the dose curve; as a rule, active = well fitted curve in the direction sought with a large enough effect in the repeat runs; inconclusive = weak or mixed curves; inactive = no such curve, though single readings can be large; an effect the other way counts as inactive or inconclusive.

Estrogen receptor (Homo sapiens), sequence (P03372 whole entry, looked up): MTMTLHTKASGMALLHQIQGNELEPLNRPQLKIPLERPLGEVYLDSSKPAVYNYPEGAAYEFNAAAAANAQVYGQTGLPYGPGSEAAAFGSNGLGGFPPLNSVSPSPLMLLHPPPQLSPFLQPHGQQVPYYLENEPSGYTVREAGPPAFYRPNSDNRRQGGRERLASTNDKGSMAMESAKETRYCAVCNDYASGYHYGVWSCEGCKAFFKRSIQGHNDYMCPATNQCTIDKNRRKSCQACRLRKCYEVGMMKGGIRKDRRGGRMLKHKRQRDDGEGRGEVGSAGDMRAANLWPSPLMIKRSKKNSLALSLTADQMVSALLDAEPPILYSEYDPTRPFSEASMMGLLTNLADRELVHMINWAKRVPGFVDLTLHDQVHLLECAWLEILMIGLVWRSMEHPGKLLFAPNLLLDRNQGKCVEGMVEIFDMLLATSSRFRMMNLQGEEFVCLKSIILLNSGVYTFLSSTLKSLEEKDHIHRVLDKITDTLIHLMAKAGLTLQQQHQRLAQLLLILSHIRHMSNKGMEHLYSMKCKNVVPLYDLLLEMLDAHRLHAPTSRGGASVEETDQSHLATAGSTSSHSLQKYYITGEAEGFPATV
Thyrotropin receptor (Homo sapiens), sequence (P16473 whole entry, looked up): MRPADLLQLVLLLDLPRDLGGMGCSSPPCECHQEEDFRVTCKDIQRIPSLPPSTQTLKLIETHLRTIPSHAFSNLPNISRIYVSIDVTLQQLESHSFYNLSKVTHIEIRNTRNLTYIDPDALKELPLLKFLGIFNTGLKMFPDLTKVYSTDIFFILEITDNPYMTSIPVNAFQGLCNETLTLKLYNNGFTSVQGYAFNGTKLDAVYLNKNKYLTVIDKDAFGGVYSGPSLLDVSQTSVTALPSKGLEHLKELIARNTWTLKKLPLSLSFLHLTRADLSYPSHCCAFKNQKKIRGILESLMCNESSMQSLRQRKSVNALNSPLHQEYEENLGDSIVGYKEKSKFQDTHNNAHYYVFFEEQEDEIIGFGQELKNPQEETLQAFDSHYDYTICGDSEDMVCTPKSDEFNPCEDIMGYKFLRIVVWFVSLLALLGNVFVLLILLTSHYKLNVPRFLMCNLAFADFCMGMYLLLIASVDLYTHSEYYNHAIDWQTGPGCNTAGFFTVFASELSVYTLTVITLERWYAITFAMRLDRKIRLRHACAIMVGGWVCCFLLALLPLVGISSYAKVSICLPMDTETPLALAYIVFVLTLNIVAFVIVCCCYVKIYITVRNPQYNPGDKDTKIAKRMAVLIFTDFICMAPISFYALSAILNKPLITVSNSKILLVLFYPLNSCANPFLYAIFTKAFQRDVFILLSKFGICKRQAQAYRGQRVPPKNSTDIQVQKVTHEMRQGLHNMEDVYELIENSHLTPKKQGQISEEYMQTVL

Turning to `C=CC(=O)OCCN(CC)CC`, the Potency result in test [1], in test [2], in test [3], in test [4], in test [5] and in test [6] was “inactive” in each case. Also, the Potency result in test [7], in test [8], in [9], in [10], in test [11] and in test [12] was “inactive” throughout. Also, the Potency result in test [13], in test [14], in test [16] and in test [17] was “inactive” throughout. Also, the outcome in test [15] was inactive.

In the case of `CC(C)(C)c1cc(CCC(=O)NCCCCCCNC(=O)CCc2cc(C(C)(C)C)c(O)c(C(C)(C)C)c2)cc(C(C)(C)C)c1O`, the Potency result in [1], in [2], in test [3], in [4], in test [5] and in test [6] was “inactive” throughout. Besides, the Potency entry in test [7], in [8], in test [9], in [11], in test [12] and in test [13] was “inactive” in each case. In addition, the Potency entry in test [18], in test [19], in test [14], in [16] and in [17] was “inactive” throughout. In test [15], the outcome was inactive.

With `C[C@@H]1CC[C@H]2C(C)(C)[C@H]3C[C@@]12CC[C@@]3(C)O`, the Potency entry in test [1], in test [2], in test [3], in test [4], in [5] and in [6] was “inactive” in each case. Moreover, the Potency entry in test [7], in test [8], in test [9], in test [10], in test [11] and in test [12] was “inactive” each time. For the same compound, the Potency entry in test [13], in test [18], in test [19], in test [14], in test [16] and in test [17] was “inactive” in each case. Also, in test [15], the call was inactive.

Regarding `CCOCOCC`, the Potency entry in test [1], in test [2], in [3], in test [4], in [5] and in test [6] was “inactive” throughout. Moreover, the Potency entry in test [7], in test [8], in [9], in test [10], in test [11] and in [12] was “inactive” throughout. Moreover, the Potency result in test [13], in [18], in test [19], in [16] and in test [17] was “inactive” in each case. Also, in test [15], the compound was classed as inactive.

With `COc1ccc(-n2nc(CCC(=O)N(C)O)cc2-c2ccc(Cl)cc2)cc1`, the Potency result in test [1], in [2], in [4], in test [5], in test [6] and in test [7] was “inactive” in each case. Moreover, the Potency entry in [8], in [10], in [12], in test [18], in test [14] and in test [16] was “inactive” throughout. Besides, in [17], the Potency result was “inactive”. The Potency is 26.6 µM (active) in test [3], 8.41 µM (active) in [9], 7.5 µM (active) in [11] and 7.5 µM (active) in test [13]. Further, the compound was classed as inactive in test [15].

Turning to `O=C(O)Cc1ccc(OCCNC[C@H](O)c2ccccc2)cc1`, the Potency result in test [1], in test [2], in [3], in test [20], in test [4] and in test [5] was “inactive” each time. Further, the Potency result in test [6], in test [8], in test [12], in test [13], in test [19] and in [14] was “inactive” each time. Moreover, the Potency entry in test [16] and in [17] was “inactive” each time. The call in test [15] was inactive.

Take `CCc1ccc(C)nc1`: the Potency entry in test [1], in test [2], in test [3], in [4], in [5] and in test [6] was “inactive” in each case. Also, the Potency entry in test [7], in [8], in test [9], in test [10], in test [11] and in test [12] was “inactive” each time. The Potency result in test [13], in [18], in [19], in [14] and in [17] was “inactive” in each case. For the same compound, the result in test [15] was inactive.

With `CCOB(OCC)OCC`, the Potency result in test [1], in test [2], in test [3], in test [4], in test [5] and in [6] was “inactive” in each case. The Potency result in test [7], in [8], in [9], in test [10], in test [11] and in test [12] was “inactive” each time. Besides, the Potency result in [13], in test [19], in test [14], in test [16] and in test [17] was “inactive” throughout. In addition, the outcome in test [15] was inactive.
